Measured values taken from PubChem BioAssay (Tox21).
Several values for one entry are separate records, joined by “and”; a condition that tells them apart may be missing. Identical values can stand only once. Inconclusive results are not listed. Where a call stands in place of a potency, no number is given. Some compounds were tested as several samples or in several runs, with calls that do not always agree. Activity calls are given as the source filed them. Unless noted, calls come from the whole dose curve; as a rule, active = well fitted curve in the direction sought with a large enough effect in the repeat runs; inconclusive = weak or mixed curves; inactive = no such curve, though single readings can be large; an effect the other way counts as inactive or inconclusive.

Tests used:
[1] = qHTS assay to identify small molecule HDAC inhibitors (AID 1259364); note: potency is the fitted concentration of half-maximal effect;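 note: wild-type HCT-116 cells with endogenous class I/II HDAC activity; nearly all actives have a fitted effect of over 45% in size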
Summary of the method: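 Cells (HCT-116, wild type) are seeded at 1,500 per well, incubated overnight, treated with compound in DMSO for 2 hr, then developed with HDAC-Glo I/II reagent for 30 min at room temperature.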

[2] = qHTS assay to identify small molecule HDAC inhibitors - cell viability counter screen (AID 1259365); note: series mostly up to about 92 µM; nearly all actives have a fitted effect of over 50% in size
Summary of the method: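 To flag cytotoxic hits, 1,500 wild-type HCT-116 cells per well, plated the day before, receive test compounds for 2hr at 37 C before CellTiter-Glo reagent and a luminescence read.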

[3] = qHTS assay to identify small molecule agonists of the sonic hedgehog signaling (Shh) pathway - cell viability counter screen (AID 1259366); note: nearly all actives have a fitted effect of over 50% in size; note: potency is the fitted concentration of half-maximal effect
Summary of the method: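 Fluorescence from CellTiter-Fluor reports live cells in this counter screen. NIH/3T3-derived Gli1-Luc reporter cells receive test compounds for 24hr at 37C; reagent goes in at 23hr.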

[4] = qHTS assay to identify small molecule antagonists of the sonic hedgehog signaling (Shh) pathway - cell viability counter screen (AID 1259367); note: nearly all actives have a fitted effect of over 55% in size; note: potency is the fitted concentration of half-maximal effect
Summary of the method: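 Fluorescence read-out (CellTiter-Fluor, 1 hr at 37C) taken after 23 hr compound treatment of 3T3 Gli1-Luc cells stimulated with conditioned medium. Cells were seeded at 2,000 per well and pre-incubated 4 hr.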

[5] = qHTS assay to identify small molecule agonists of the sonic hedgehog signaling (Shh) pathway (AID 1259368; calls by dose curve;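 note: NIH/3T3-derived 3T3Gli1-Luc cells carrying a stable Gli1-driven firefly luciferase reporter; series mostly up to about 92 µM; nearly all actives have a fitted effect of over 15% in size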)
Summary of the method: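 Cells of a mouse NIH/3T3 clone stably expressing luciferase under the Gli1 transcriptional response element are exposed to test chemicals for 24 hr at 37 C. Pathway activation is detected as a rise in luminescence.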

[6] = qHTS assay to identify small molecule antagonists of the sonic hedgehog signaling (Shh) pathway (AID 1259369; calls by dose curve; note: nearly all actives have a fitted effect of over 45% in size; note: potency is the fitted concentration of half-maximal effect)
Summary of the method: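 Cells are plated and held 4hr at 37 C, compounds (DMSO) are pinned in, conditioned medium is added to stimulate the pathway, and after 24hr luciferase reagent is added for 30min before luminescence is read.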

[7] = molecular target: Estrogen receptor beta (Homo sapiens) (UniProt Q92731); assay: qHTS assay to identify small molecule agonists of the estrogen receptor beta (ER-beta) signaling pathway (AID 1259377; active = well fitted activation curve with a large enough effect in the signal ratio in the repeat runs, not every such curve was filed as active; the % refers to the signal ratio)
Sequence of Estrogen receptor beta (Homo sapiens) (Q92731 whole entry, looked up): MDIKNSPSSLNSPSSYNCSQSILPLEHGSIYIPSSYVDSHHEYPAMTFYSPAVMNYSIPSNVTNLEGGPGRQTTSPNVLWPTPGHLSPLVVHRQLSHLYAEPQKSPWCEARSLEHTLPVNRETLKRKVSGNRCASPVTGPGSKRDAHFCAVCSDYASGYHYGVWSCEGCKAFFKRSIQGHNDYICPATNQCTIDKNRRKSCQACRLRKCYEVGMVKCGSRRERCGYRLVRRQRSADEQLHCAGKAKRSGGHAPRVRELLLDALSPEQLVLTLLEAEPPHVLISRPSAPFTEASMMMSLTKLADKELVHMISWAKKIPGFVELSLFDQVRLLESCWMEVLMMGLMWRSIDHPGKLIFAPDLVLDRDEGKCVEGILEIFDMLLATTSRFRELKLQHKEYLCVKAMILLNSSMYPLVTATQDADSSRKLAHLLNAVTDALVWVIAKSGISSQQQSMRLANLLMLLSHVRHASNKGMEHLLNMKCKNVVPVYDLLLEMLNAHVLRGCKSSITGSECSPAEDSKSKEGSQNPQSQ
Summary of the method: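 Screening used GripTite ER-beta-UAS-bla cells held in 2% charcoal-stripped FBS medium. After overnight (16 hr) compound incubation at 37C, beta-lactamase activity was detected with a FRET substrate by fluorescence.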

[8] = molecular target: Estrogen receptor beta (Homo sapiens) (UniProt Q92731); assay: qHTS assay to identify small molecule antagonists of the estrogen receptor beta (ER-beta) signaling pathway (AID 1259378; active = well fitted inhibition curve with a large enough effect in the signal ratio in the repeat runs, not every such curve was filed as active; the % refers to the signal ratio)
Summary of the method: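 ER-beta-UAS-bla HEK293T cells in 2% charcoal-stripped FBS medium treated with compound plus 1nM final 17-beta-estradiol for 16 hr at 37C. Beta-lactamase reporter read by FRET substrate fluorescence after 2 hours at room temperature.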

[9] = qHTS assay to identify small molecule agonists of the androgen receptor (AR) signaling pathway in the presence of an antagonist - cell viability counter screen (AID 1259379);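 note: MDA-kb2 human breast cancer cells carrying an MMTV luciferase reporter; series mostly up to about 92 µM; nearly all actives have a fitted effect of over 25% in size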
Summary of the method: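 Cytotoxicity is assessed by CellTiter-Fluor in MDA-kb2 cells carrying an MMTV-driven luciferase reporter. Cells receive 3.0uM nilutamide plus compounds at 15 concentrations and incubate 16 hr at 37C without CO2 before fluorescence reading.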

[10] = qHTS assay to identify small molecule agonists of the estrogen receptor beta (ER-beta) signaling pathway - cell viability counter screen (AID 1259380); note: nearly all actives have a fitted effect of over 30% in size
Summary of the method: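 Cytotoxicity is measured in parallel with the reporter screen: after 16 hr compound exposure at 37C and a 2 hr LiveBLAzer step, CellTiter-Glo is added to the same ER-beta-UAS-bla HEK293T wells and luminescence read after 30 min.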

[11] = qHTS assay to identify small molecule antagonists of the estrogen receptor beta (ER-beta) signaling pathway - cell viability counter screen (AID 1259382); note: series mostly up to about 92 µM; nearly all actives have a fitted effect of over 55% in size
Summary of the method: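 Cytotoxicity counter screen multiplexed with the beta-lactamase antagonist assay: GripTite HEK293T ER-beta-bla cells were treated 16 hr with test chemicals in the presence of 1nM 17-beta-estradiol, and viability was measured by CellTiter-Glo.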

[12] = qHTS assay to identify small molecule agonists of the estrogen receptor alpha (ER-alpha) signaling pathway in the presence of an antagonist - cell viability counter screen (AID 1259386);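 note: series mostly up to about 92 µM; cells exposed to compounds for 22 h at 37 °C before the viability read; nearly all actives have a fitted effect of over 30% in size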
Summary of the method: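 Cytotoxicity was measured in parallel with the ERE-luciferase agonist screen, in the same wells. The cells were VM7Luc4E2, which endogenously express ER-alpha, and treatment was with compounds plus 10.0nM ICI-182,780 for 22hr.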

[13] = molecular target: Progesterone receptor (Homo sapiens) (UniProt P06401); assay: qHTS assay to identify small molecule agonists of the progesterone receptor (PR) signaling pathway (AID 1346784; calls by dose curve; note: nearly all actives have a fitted effect of over 30% in size)
Sequence of Progesterone receptor (Homo sapiens) (P06401 whole entry, looked up): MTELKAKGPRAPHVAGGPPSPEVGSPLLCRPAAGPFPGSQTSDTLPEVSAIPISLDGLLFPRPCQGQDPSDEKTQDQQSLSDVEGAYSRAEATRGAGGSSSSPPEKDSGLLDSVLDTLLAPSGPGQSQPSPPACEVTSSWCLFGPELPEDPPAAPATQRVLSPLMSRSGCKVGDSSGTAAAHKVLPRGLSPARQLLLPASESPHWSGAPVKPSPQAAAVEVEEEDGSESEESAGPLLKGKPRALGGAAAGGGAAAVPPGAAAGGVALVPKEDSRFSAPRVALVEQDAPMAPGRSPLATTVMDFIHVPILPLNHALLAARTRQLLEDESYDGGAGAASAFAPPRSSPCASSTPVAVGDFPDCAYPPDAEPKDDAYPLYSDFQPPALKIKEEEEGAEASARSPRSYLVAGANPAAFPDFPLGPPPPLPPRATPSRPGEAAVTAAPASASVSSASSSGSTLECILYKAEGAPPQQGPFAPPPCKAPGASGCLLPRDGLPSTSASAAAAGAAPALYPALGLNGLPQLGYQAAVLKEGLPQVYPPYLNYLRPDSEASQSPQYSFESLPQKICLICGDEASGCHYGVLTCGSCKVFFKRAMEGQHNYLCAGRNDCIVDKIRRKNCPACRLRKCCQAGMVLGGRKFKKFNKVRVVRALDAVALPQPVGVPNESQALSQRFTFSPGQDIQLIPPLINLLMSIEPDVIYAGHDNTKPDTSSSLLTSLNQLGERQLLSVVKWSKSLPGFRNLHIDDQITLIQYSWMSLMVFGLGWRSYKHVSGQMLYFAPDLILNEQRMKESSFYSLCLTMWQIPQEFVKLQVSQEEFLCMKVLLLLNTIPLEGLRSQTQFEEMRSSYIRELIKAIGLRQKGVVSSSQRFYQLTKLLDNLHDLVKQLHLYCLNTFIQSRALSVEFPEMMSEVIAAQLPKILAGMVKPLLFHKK
Summary of the method: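 Seed PR-UAS-bla HEK 293T cells (2% charcoal-stripped FBS), incubate 6 hr at 37C; add compounds in DMSO, 16 hr at 37C; add LiveBLAzer B/G substrate, 2 hr RT; read fluorescence intensity.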

[14] = molecular target: Progesterone receptor (Homo sapiens) (UniProt P06401); assay: qHTS assay to identify small molecule antagonists of the progesterone receptor (PR) signaling pathway (AID 1346795; active = well fitted inhibition curve with a large enough effect in the signal ratio in the repeat runs, not every such curve was filed as active; the % refers to the signal ratio; note: potency is the fitted concentration of half-maximal effect)
Summary of the method: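 Screening used a GripTite HEK293T line with PR-responsive UAS-beta-lactamase. Cells were challenged with compound in the presence of 1 nM R5020 final for 16 hr at 37C; B/G FRET substrate, 2 hr room temperature, fluorescence.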

[15] = molecular target: Estrogen receptor (Homo sapiens) (UniProt P03372); assay: qHTS assay to identify small molecule agonists of the estrogen receptor alpha (ER-alpha) signaling pathway in the presence of an antagonist (AID 1259383; calls by dose curve; note: top concentration of the series differs between compounds; nearly all actives have a fitted effect of over 15% in size)
Sequence of Estrogen receptor (Homo sapiens) (P03372 whole entry, looked up): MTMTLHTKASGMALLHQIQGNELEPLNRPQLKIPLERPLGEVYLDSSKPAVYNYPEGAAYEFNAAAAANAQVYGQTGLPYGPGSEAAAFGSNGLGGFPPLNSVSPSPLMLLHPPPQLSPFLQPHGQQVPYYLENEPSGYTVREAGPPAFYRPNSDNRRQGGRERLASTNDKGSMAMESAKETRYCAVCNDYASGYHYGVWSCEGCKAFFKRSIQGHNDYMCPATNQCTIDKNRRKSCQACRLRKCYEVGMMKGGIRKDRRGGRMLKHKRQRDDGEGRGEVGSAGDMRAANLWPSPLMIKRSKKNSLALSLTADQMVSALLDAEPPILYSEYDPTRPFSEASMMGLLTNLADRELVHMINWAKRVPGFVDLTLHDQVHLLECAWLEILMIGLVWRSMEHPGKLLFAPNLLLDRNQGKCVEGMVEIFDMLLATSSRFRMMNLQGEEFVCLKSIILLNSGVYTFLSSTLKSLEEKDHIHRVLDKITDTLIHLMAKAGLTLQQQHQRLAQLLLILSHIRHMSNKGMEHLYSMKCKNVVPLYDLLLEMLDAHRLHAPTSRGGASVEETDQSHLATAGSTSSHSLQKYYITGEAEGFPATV
Summary of the method: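 Agonist-mode confirmation in the presence of the ER antagonist ICI-182,780 at 10.0nM final. Breast-derived VM7Luc4E2 reporter cells were exposed to compounds for 22hr, and ERE-driven luciferase was quantified by luminescence.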

[16] = molecular target: Thyrotropin receptor (Homo sapiens) (UniProt P16473); assay: qHTS assay to identify small molecule antagonists of the thyroid stimulating hormone receptor (TSHR) signaling pathway (AID 1259385; calls by dose curve; note: nearly all actives have a fitted effect of over 20% in size; note: potency is the fitted concentration of half-maximal effect)
Sequence of Thyrotropin receptor (Homo sapiens) (P16473 whole entry, looked up): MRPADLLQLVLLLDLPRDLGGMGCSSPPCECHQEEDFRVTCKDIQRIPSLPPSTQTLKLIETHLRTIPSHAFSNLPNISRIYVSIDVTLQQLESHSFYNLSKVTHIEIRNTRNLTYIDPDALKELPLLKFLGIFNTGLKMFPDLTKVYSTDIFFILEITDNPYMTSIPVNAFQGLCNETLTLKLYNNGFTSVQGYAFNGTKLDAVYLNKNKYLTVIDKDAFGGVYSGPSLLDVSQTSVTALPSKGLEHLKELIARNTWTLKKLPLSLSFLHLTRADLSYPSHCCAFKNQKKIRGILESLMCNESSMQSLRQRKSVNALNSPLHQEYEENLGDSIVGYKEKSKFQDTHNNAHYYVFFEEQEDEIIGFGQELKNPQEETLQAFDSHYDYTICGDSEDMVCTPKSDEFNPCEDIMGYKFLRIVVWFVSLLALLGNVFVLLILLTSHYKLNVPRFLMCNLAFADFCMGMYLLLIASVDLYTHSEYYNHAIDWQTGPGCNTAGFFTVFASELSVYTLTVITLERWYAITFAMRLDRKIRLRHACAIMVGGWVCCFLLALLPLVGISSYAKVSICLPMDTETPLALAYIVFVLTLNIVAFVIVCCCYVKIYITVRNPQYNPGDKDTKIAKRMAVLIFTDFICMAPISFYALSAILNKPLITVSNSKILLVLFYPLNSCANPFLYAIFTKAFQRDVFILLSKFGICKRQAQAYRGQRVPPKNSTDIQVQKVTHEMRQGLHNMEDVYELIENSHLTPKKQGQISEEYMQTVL
Summary of the method: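 TSHR-HEK293 cells (800/well) plated 18 h, then compounds with Ro20-1724 and TSH at 1.5 ng/mL final, 30 min at room temperature. cAMP quantified by HTRF (cAMP-d2/anti-cAMP-cryptate, 1 h); 15 concentrations in triplicate.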

[17] = qHTS assay to identify small molecule antagonists of the progesterone receptor (PR) signaling pathway - cell viability counter screen (AID 1346798); note: series mostly up to about 92 µM; nearly all actives have a fitted effect of over 50% in size
Summary of the method: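 Measures cytotoxicity in parallel with the PR antagonist reporter read: HEK293T PR-UAS-bla cells get compound and R5020 for 16 hr, and remaining viable cells are quantified by CellTiter-Glo luminescence.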

[18] = qHTS assay to identify small molecule agonists or antagonists of the thyroid stimulating hormone receptor (TSHR) signaling pathway - wild type cell line counter screen (AID 1259384; calls by dose curve)
Summary of the method: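 Wild-type Hek293 cells, 800/well, 18 h at 37C, then compound with Ro20-1724 for 30 min RT. cAMP by HTRF (cAMP-d2/anti-cAMP cryptate), 1 h RT, fluorescence read. 15 concentrations, triplicates.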

[19] = molecular target: Androgen receptor (Homo sapiens) (UniProt P10275); assay: qHTS assay to identify small molecule agonists of the androgen receptor (AR) signaling pathway in the presence of an antagonist (AID 1259381; calls by dose curve; note: nearly all actives have a fitted effect of over 15% in size)
Sequence of Androgen receptor (Homo sapiens) (P10275 whole entry, looked up): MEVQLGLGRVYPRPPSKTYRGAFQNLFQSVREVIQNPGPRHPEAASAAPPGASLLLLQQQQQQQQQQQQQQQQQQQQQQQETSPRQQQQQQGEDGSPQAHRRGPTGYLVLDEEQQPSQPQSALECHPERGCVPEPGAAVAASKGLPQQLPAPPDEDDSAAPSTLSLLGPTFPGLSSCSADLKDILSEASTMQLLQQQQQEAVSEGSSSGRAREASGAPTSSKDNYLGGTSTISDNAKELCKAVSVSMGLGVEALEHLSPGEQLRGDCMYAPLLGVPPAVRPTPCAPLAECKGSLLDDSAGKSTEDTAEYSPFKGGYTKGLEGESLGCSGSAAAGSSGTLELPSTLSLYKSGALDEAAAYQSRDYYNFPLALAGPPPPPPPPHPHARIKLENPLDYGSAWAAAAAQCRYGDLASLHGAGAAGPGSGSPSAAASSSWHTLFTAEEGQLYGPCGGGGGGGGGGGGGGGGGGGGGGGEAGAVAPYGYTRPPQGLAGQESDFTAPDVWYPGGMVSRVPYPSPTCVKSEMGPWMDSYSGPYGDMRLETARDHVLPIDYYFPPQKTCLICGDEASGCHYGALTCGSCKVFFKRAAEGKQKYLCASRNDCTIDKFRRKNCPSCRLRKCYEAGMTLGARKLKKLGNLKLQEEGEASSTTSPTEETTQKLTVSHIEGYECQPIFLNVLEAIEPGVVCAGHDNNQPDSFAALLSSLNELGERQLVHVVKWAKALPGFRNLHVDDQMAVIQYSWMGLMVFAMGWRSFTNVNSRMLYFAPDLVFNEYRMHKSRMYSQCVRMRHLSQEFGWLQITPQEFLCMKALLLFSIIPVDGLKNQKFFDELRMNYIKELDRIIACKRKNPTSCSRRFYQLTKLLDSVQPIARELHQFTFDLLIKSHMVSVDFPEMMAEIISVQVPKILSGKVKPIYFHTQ
Summary of the method: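 Agonist-mode confirmation screen: human MDA-kb2 cells stably expressing luciferase under an MMTV promoter bearing AR and GR response elements, co-treated with 3.0uM nilutamide (final). Luminescence measured after 16hr compound incubation.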

Row | SMILES | Potency [1] | outcome [2] | Potency [3] | Potency [4] | outcome [5] | Potency [6] | Potency [7] | outcome [8] | outcome [9] | Potency [10] | Potency [11] | outcome [12] | outcome [13] | Potency [14] | Potency [15] | Potency [16] | Potency [17] | outcome [18] | outcome [19]
1 | CN(C)N=O | inactive | inactive | inactive | inactive | inactive | inactive | inactive | inactive | inactive | inactive | inactive | inactive | inactive | inactive | – | – | – | – | –
2 | CC(C)OC(=O)Nc1cccc(Cl)c1 | 15.1 µM (active) and 13.7 µM (active) | inactive | inactive | inactive | inactive | inactive | inactive | inactive | inactive | inactive | inactive | inactive | inactive | – | inactive | inactive | inactive | – | –
3 | COC(=O)NS(=O)(=O)c1ccc(N)cc1 | inactive | inactive | inactive | inactive | inactive | inactive | inactive | inactive | inactive | inactive | inactive | inactive | inactive | inactive | inactive | inactive | – | – | –
4 | Cc1ccc(N)cc1N | inactive | – | inactive | inactive | – | inactive | inactive | inactive | inactive | inactive | inactive | inactive | inactive | inactive | inactive | inactive | inactive | – | –
5 | CCC(C)(CC)c1cc(NC(=O)c2c(OC)cccc2OC)on1 | inactive | – | inactive | inactive | inactive | 6.88 µM (active) | inactive | – | inactive | inactive | inactive | inactive | inactive | – | – | – | – | – | –
6 | CC(C)NC(=O)N1CC(=O)N(c2cc(Cl)cc(Cl)c2)C1=O | inactive | – | 48.6 µM (active) and inactive | 54.5 µM (active) and inactive | inactive | 10.9 µM (active) | – | – | inactive | – | inactive | inactive | inactive | – | inactive | inactive | – | inactive | –
7 | C=C(C)CCl | inactive | – | inactive | inactive | inactive | inactive | – | – | inactive | inactive | inactive | inactive | inactive | inactive | inactive | – | – | – | inactive
8 | Cc1cc(-c2cc(C)c(N)c(C)c2)cc(C)c1N | inactive | – | inactive | inactive | inactive | 2.74 µM (active) and 21.3 µM (active) | – | – | inactive | – | inactive | inactive | inactive | – | inactive | – | inactive | inactive | –
9 | CCCCCCCCCCCC#N | inactive | – | inactive | inactive | inactive | inactive | inactive | inactive | inactive | inactive | inactive | inactive | inactive | inactive | – | inactive | inactive | inactive | –
10 | CCNc1nc(NC(C)C)nc(SC)n1 | inactive | – | inactive | inactive | inactive | inactive | inactive | inactive | inactive | inactive | inactive | inactive | inactive | inactive | – | inactive | inactive | – | inactive
11 | CC(=O)C=C(C)C | inactive | inactive | inactive | inactive | inactive | – | – | – | inactive | inactive | inactive | inactive | inactive | inactive | inactive | inactive | inactive | – | –
12 | CCCCOC(=O)c1ccccc1C(=O)OCCCC | inactive | – | inactive | inactive | inactive | inactive | inactive | inactive | inactive | inactive | inactive | inactive | inactive | – | inactive | inactive | inactive | inactive | –
13 | CC(C)(C)C(O)(CCc1ccc(Cl)cc1)Cn1cncn1 (centres undefined) | inactive | – | inactive | inactive | inactive | – | – | – | inactive | – | inactive | inactive | inactive | 17.4 µM (active) and 24.3 µM (active) | – | inactive | – | inactive | –
14 | O=c1[nH]c(=O)[nH]c(=O)[nH]1 | inactive | – | inactive | inactive | inactive | inactive | inactive | inactive | inactive | inactive | inactive | inactive | inactive | inactive | – | inactive | inactive | – | inactive
15 | O=S(=O)(c1ccc(Cl)cc1)c1cc(Cl)c(Cl)cc1Cl | inactive | inactive | inactive | inactive | inactive | – | inactive | inactive | inactive | inactive | inactive | inactive | inactive | 13.7 µM (active) | inactive | 61.1 µM (active) | inactive | inactive | –
16 | O=c1ccc(=O)[nH][nH]1 | inactive | – | inactive | inactive | inactive | inactive | – | – | inactive | inactive | inactive | inactive | inactive | inactive | – | inactive | inactive | – | inactive
17 | CN(N=O)c1ccccc1 | inactive | – | inactive | inactive | inactive | inactive | inactive | inactive | inactive | inactive | inactive | inactive | inactive | inactive | inactive | inactive | inactive | – | –
18 | C1CN2CCN1CC2 | inactive | – | inactive | inactive | inactive | inactive | inactive | inactive | inactive | inactive | inactive | inactive | inactive | inactive | inactive | inactive | inactive | inactive | –
19 | CC(Oc1ccc(Cl)cc1Cl)C(=O)O (centres undefined) | inactive | – | inactive | inactive | inactive | inactive | – | – | inactive | inactive | inactive | inactive | inactive | inactive | inactive | inactive | – | inactive | –
20 | Nc1ccc(Oc2ccc(N)cc2)cc1 | inactive | – | inactive | inactive | inactive | inactive | inactive | – | inactive | – | inactive | inactive | inactive | inactive | – | inactive | inactive | inactive | –
21 | CON(C)C(=O)Nc1ccc(Cl)c(Cl)c1 | 27.4 µM (active) and 19.3 µM (active) | – | inactive | inactive | inactive | inactive | – | – | inactive | inactive | inactive | inactive | inactive | – | inactive | inactive | inactive | inactive | –
